Assay results from the supplement of paper PMC11732987, “Enantioselective OTUD7B fragment discovery through chemoproteomics screening and high-throughput optimisation” (Communications Chemistry, 2025).

How the values were obtained:
Test in all cases: log2 ratio of Biotin-Ahx-Ub-VS probe labelling (fragment/DMSO); higher = less target engagement (more negative = stronger competition), active = hit call of the paper (q ≤ 0.05, log2 ratio ≤ -1)
Details in all cases: compound concentration: 200 uM; treatment time: 3 h
USP42 = biological target: T1, USP42 (UniProt Q9H9J4)
T1 sequence (whole entry): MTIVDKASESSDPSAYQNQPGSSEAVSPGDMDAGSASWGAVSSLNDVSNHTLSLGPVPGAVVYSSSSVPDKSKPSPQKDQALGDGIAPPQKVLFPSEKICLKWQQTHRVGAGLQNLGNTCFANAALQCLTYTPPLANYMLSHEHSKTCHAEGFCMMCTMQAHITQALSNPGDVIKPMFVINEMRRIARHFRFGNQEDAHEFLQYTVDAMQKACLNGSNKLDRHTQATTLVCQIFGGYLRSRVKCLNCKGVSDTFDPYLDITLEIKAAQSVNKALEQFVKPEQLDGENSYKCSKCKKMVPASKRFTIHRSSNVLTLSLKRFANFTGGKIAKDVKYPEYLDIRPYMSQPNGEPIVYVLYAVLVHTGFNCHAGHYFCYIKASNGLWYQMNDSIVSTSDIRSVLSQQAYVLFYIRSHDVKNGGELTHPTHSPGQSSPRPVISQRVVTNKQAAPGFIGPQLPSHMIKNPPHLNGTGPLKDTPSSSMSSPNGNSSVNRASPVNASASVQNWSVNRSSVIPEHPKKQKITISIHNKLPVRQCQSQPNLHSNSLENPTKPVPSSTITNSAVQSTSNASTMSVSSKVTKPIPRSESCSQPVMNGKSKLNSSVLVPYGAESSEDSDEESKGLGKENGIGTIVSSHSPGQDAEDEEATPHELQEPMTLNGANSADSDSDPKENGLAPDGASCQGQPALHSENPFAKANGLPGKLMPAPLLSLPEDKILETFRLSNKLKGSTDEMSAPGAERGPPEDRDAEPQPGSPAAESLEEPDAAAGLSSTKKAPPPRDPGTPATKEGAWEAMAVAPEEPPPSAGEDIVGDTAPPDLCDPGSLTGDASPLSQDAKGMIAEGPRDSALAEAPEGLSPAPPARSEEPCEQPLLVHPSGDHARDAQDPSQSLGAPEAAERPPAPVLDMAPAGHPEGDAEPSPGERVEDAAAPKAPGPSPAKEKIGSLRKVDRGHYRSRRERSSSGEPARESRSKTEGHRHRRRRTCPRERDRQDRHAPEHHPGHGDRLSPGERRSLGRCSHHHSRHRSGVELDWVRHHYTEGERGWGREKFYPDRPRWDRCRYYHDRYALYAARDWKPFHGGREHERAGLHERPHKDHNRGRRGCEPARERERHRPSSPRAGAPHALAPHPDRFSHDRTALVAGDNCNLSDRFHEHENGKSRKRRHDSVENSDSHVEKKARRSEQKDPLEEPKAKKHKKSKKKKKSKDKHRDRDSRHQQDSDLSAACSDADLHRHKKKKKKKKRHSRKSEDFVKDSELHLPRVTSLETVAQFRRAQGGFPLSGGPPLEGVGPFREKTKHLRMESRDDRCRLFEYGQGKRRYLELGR
Outline: (§1)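 Global-median-normalised Spectronaut label-free quantities were compared by unpaired t-test, and values are average log2 ratios of fragment over vehicle. Only proteins with ≥2 unique peptides were used. HEK293T lysate (495 µg per sample) was treated in triplicate with fragment at 200 µM or vehicle for 3 h and then with Biotin-Ahx-Ub-VS at 0.5 µM final for 1 h. Labelled DUBs were then NeutrAvidin-enriched, digested with LysC and trypsin, and run by diaPASEF LC-MS/MS.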

USP46 = USP46 (UniProt P62068)
Sequence of USP46 (P62068 whole entry): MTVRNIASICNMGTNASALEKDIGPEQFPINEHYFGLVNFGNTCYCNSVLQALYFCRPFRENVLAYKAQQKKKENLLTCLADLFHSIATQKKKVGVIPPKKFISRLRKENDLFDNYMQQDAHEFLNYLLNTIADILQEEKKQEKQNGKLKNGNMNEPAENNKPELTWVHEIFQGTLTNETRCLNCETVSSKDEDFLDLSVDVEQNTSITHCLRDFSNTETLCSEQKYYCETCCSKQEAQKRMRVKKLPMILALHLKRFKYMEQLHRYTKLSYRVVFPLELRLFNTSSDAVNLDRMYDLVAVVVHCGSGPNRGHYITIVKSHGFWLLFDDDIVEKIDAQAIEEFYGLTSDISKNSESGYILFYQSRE
Outline: as §1

USP47 = biological target: T2, USP47 (UniProt Q96K76)
T2 sequence (whole entry): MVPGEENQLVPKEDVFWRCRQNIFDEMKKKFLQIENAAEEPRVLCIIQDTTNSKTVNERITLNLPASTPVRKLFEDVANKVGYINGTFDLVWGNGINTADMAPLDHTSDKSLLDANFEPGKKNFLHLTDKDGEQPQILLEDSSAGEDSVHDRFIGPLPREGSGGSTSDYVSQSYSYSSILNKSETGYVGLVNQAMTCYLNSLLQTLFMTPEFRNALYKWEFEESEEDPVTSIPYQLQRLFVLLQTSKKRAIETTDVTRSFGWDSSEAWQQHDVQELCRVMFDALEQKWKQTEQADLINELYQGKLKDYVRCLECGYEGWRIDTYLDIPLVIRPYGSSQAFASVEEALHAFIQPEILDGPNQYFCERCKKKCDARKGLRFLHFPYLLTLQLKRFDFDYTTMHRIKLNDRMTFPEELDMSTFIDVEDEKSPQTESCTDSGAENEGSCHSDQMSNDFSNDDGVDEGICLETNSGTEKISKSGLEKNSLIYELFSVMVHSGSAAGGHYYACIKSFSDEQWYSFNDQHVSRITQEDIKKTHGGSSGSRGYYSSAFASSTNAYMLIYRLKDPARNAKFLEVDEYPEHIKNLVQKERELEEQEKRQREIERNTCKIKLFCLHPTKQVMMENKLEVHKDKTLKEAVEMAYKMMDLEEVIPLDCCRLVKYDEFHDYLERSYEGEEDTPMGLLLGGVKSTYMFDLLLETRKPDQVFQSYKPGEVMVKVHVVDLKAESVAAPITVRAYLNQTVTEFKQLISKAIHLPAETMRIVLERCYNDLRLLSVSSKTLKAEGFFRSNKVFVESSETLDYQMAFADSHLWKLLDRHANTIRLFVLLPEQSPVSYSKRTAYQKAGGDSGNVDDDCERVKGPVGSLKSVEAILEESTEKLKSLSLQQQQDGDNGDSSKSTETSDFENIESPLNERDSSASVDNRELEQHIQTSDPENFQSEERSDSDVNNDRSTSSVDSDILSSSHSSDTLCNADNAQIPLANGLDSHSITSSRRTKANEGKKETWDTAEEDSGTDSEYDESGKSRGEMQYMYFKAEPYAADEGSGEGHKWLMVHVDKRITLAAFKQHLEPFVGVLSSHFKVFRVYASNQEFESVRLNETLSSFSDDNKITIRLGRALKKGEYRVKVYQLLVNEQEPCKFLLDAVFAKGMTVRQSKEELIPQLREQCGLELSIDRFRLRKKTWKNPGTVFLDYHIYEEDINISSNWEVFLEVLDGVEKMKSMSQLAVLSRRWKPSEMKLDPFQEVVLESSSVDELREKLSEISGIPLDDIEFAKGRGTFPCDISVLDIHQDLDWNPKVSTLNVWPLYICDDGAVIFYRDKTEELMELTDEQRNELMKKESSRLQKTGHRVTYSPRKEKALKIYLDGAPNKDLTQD
Outline: as §1

USP48 = biological target: T3, USP48 (UniProt Q86UV5)
T3 sequence (whole entry): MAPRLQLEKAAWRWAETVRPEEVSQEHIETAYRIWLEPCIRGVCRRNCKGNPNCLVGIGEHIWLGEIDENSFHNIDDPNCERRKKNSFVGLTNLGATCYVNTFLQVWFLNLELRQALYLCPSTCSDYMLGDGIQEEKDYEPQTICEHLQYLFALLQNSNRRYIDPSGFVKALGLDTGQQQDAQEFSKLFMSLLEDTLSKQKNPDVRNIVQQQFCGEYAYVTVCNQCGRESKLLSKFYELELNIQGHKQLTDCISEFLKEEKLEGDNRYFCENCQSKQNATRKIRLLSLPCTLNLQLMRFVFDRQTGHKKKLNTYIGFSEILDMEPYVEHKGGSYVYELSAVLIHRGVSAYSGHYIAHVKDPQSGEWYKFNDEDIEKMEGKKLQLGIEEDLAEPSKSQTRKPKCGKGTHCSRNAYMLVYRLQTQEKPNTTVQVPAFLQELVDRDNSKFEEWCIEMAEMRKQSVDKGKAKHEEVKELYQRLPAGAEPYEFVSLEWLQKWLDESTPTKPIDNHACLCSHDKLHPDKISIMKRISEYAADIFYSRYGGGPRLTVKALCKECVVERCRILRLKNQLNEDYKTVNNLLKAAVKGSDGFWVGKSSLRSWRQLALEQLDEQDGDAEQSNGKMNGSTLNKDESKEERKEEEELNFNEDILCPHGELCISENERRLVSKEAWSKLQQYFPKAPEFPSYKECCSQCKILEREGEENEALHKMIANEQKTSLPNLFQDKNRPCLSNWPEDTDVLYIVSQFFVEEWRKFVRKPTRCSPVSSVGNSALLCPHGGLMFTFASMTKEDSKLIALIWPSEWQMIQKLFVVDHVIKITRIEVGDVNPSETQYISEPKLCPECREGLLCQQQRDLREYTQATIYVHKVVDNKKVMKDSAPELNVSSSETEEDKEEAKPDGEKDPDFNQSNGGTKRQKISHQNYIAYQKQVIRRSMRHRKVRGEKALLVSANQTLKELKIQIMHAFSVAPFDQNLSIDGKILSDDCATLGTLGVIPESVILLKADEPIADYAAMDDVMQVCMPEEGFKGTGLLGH
Outline: as §1

USP5 = biological target: T4, USP5 (UniProt P45974)
T4 sequence (whole entry): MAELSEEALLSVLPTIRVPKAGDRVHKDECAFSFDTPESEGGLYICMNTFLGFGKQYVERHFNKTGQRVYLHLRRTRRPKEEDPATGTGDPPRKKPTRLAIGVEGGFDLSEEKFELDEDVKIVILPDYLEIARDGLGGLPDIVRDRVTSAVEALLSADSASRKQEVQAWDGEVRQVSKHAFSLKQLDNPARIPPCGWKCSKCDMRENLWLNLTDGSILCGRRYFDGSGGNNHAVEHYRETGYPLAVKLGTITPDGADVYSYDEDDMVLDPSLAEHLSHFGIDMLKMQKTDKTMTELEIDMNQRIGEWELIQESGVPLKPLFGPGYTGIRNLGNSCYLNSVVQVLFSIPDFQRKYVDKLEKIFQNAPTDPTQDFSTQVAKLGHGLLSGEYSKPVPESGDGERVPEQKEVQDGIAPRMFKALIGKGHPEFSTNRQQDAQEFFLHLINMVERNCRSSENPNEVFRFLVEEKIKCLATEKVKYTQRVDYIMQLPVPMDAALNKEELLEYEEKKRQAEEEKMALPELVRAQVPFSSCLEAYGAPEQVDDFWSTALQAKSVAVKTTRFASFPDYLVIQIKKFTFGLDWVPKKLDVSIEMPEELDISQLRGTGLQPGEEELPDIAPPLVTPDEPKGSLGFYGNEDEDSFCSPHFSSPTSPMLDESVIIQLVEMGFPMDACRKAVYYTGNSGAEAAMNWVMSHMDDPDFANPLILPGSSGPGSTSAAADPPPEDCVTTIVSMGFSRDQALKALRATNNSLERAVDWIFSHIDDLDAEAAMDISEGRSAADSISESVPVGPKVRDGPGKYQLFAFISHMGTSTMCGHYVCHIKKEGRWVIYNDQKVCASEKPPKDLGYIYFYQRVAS
Outline: as §1

USP54 = USP54 (UniProt Q70EL1)
Outline: as §1

USP7 = USP7 (UniProt Q93009)
Sequence of USP7 (Q93009 whole entry, looked up): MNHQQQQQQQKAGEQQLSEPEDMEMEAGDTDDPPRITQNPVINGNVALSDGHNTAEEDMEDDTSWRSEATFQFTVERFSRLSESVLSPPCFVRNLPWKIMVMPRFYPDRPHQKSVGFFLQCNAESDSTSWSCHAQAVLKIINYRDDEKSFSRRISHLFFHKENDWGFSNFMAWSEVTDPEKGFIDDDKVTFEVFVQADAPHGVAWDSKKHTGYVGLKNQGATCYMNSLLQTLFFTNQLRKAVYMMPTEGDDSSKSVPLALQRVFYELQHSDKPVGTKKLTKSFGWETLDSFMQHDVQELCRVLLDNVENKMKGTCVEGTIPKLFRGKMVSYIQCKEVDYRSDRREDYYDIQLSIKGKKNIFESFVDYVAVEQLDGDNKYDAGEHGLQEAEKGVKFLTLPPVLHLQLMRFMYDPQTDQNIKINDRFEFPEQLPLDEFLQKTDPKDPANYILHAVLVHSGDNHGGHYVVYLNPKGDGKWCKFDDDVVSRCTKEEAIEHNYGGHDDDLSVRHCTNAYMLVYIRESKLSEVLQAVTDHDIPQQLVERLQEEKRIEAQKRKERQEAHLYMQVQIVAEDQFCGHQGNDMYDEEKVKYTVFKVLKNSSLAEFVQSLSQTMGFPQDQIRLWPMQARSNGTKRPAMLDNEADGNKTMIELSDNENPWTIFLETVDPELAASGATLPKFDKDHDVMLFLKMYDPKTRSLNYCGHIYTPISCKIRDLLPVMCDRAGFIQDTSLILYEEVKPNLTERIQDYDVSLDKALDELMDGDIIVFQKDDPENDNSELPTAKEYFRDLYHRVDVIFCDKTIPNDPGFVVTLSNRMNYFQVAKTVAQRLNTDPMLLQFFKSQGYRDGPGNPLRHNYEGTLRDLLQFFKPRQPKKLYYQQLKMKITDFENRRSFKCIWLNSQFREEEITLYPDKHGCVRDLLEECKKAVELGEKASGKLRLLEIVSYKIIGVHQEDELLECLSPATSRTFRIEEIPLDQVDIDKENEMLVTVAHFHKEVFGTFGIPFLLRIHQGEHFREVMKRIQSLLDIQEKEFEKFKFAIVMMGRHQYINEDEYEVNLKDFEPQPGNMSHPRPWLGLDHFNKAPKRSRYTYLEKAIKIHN
Outline: as §1

USP8 = biological target: T5, USP8 (UniProt P40818)
T5 sequence (whole entry): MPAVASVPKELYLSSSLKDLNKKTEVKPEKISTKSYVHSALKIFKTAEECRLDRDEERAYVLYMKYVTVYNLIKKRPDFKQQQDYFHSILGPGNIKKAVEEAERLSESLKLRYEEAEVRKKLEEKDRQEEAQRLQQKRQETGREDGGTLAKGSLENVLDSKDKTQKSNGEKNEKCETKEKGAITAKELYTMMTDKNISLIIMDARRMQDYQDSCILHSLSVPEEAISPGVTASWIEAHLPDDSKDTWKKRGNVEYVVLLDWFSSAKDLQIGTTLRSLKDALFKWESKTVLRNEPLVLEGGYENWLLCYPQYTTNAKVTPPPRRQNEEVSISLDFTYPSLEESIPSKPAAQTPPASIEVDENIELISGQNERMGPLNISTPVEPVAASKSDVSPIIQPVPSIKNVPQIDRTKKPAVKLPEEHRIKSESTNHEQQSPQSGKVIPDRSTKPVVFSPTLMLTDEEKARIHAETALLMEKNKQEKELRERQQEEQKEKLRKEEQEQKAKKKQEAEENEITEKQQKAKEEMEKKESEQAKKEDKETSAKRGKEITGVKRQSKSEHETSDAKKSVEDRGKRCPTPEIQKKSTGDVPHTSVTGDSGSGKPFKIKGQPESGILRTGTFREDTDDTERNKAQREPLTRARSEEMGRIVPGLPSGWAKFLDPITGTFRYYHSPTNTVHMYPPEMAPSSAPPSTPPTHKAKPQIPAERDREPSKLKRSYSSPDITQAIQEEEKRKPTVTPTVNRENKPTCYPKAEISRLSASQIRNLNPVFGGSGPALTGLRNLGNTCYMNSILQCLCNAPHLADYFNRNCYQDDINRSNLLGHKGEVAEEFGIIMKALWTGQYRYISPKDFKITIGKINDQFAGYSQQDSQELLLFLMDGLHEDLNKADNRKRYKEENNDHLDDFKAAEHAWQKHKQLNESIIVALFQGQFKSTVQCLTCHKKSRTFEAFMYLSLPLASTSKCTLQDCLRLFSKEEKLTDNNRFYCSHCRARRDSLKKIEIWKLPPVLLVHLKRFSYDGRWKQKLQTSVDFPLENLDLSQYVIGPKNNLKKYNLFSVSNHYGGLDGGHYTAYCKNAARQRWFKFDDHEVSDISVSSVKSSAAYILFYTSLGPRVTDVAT
Outline: as §1

USP9X = USP9X (UniProt Q93008)
Sequence of USP9X (Q93008 whole entry): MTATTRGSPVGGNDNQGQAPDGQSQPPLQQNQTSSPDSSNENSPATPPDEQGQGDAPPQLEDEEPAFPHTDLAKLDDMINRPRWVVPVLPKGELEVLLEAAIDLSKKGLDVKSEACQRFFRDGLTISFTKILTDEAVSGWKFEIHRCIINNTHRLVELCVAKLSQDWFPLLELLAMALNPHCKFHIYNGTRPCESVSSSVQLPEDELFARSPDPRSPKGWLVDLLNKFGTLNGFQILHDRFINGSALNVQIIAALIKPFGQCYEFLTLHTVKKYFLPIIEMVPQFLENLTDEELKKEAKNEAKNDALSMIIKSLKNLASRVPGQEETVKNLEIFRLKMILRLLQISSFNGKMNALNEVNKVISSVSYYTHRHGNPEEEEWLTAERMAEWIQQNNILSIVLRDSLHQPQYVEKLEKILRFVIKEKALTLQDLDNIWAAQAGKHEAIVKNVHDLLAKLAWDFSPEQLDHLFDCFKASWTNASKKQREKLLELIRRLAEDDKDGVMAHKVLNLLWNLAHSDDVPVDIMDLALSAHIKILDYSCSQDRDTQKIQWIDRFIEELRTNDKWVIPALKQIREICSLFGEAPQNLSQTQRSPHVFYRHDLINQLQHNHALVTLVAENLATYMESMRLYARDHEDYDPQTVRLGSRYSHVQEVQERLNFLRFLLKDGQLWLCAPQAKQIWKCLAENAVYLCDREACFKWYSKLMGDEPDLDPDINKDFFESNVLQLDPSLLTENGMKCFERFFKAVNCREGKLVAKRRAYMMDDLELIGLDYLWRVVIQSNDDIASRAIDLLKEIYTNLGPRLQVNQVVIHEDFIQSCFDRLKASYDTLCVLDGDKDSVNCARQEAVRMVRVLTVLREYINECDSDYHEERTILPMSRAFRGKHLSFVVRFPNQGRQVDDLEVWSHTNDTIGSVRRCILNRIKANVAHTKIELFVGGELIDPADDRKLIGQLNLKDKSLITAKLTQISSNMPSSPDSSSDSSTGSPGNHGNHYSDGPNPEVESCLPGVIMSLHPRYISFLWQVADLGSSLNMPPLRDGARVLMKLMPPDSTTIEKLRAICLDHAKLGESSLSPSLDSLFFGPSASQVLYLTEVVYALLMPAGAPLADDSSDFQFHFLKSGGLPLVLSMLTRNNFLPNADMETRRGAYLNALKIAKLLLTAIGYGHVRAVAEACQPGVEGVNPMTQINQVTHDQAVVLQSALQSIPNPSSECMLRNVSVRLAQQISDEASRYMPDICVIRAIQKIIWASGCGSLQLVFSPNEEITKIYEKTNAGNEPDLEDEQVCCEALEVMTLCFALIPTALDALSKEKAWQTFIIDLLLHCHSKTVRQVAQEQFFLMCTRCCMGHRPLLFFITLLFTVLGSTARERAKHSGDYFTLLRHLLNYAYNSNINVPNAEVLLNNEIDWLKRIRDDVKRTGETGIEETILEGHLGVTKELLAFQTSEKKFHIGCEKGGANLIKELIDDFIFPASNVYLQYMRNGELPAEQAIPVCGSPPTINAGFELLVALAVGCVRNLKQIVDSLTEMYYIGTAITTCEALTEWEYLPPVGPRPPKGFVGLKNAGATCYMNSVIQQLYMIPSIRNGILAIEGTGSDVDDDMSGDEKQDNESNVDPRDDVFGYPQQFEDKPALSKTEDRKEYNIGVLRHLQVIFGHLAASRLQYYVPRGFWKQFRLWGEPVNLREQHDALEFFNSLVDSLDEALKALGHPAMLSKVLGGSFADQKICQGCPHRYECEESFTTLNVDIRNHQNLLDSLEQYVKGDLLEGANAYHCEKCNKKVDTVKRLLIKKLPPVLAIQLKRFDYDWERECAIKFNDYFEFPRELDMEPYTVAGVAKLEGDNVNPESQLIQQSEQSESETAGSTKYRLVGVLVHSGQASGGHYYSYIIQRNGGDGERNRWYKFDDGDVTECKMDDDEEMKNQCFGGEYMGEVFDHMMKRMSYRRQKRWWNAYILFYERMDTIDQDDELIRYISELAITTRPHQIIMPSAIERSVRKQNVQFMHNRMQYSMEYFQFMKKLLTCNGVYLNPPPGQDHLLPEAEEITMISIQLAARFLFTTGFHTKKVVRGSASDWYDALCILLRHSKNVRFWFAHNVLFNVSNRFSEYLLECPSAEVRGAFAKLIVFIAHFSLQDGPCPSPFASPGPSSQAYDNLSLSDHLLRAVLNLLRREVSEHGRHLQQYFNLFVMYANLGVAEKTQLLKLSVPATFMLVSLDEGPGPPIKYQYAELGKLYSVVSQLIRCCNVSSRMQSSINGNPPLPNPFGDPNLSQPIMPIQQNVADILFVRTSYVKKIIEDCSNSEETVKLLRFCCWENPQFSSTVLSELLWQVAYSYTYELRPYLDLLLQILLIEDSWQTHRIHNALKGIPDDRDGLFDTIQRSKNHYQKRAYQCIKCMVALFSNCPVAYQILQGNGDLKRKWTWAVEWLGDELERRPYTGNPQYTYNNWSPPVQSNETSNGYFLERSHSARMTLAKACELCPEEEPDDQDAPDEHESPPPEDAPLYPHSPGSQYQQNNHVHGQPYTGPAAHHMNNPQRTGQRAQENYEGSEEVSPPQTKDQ
Outline: as §1

UniProt O00487 = biological target: UniProt O00487
Sequence of UniProt O00487 (O00487 whole entry): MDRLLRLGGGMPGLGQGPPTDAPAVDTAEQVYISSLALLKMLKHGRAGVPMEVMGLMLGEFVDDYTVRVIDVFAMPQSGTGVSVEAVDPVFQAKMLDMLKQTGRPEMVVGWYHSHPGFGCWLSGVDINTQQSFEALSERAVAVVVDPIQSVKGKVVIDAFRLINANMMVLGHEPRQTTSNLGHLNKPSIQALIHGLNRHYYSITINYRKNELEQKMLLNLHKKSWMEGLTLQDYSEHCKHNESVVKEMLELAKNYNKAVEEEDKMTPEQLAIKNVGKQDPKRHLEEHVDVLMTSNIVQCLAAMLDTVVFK
Outline: as §1

Measured: log2 ratio of Biotin-Ahx-Ub-VS probe labelling

O=C(CCl)N[C@H]1CCS(=O)(=O)c2ccccc21
inactive: USP42 0.186 | USP46 0.0271 | USP47 -0.0612 | USP48 -0.022 | USP5 -0.472 | USP54 -0.274 | USP7 -0.346 | USP8 -0.0621 | USP9X -0.14 | UniProt O00487 -0.0201
